This is an account of results in PubChem BioAssay (Tox21).

Where “and” joins values, the source holds several entries; their conditions need not be identical. Equal entries are not always repeated. Inconclusive results are not listed. More than one record can exist for a structure, and the calls need not agree. Calls of active or inactive are those of the source. Unless noted, the call rests on the fitted dose curve; in most records, active means well fitted curve in the direction sought with a large enough effect in the repeat runs; inconclusive means weak or mixed curves; inactive means no such curve, though single readings can be large; an effect the other way counts as inactive or inconclusive.

Assay [1] is described as follows: qHTS assay to identify small molecule agonists of the vitamin D receptor (VDR) signaling pathway - cell viability counter screen (AID 743224). Further: nearly all actives have a fitted effect of over 50% in size. Further: potency means the concentration at half of the fitted maximal effect. Particulars: VDR-bla HEK293T viability, CellTiter-Glo luminescence, 16 h; series mostly up to 62.6 µM. In outline:
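Compounds were pin-transferred onto VDR-bla cells plated 4 h earlier; following 16 h incubation at 37C, cell viability was quantified by CellTiter-Glo luminescence after 30 min at room temperature.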

Assay [2] is described as follows: qHTS assay to identify small molecule antagonists of the vitamin D receptor (VDR) signaling pathway - cell viability counter screen (AID 743225). Further: nearly all actives have a fitted effect of over 50% in size. Particulars: VDR-bla HEK293T viability, CellTiter-Glo luminescence, 16 h; series mostly up to 61 µM. In outline: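 Cells (VDR-UAS-bla HEK 293T) are plated, rested 4 h at 37C, dosed with compound and 3 nM final 1-alpha,25-dihydroxy vitamin D3, and incubated 16 h. Viability is taken from CellTiter-Glo luminescence in the reporter wells.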

A short description of assay [3]: qHTS assay to identify small molecule agonists of the NFkB signaling pathway (AID 1159509; active means well fitted curve in the direction sought with a large enough effect in the signal ratio in the repeat runs, not every such curve was filed as active; the % refers to the signal ratio). The note with it: NFkB-bla ME-180 cells, beta-lactamase FRET ratio, 5 h; series mostly up to 61 µM. The procedure, abridged:
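Beta-lactamase reporter assay run in quantitative high-throughput format on an NF-kB-responsive ME-180 line, with 5 hr compound treatment and a FRET-based blue/green fluorescence readout.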
On the technique in general: Quantitative high-throughput screening tests each substance at several concentrations.

Assay [4] is described as follows: qHTS assay to identify small molecule agonists of the endoplasmic reticulum stress response signaling pathway (AID 1159516; active means well fitted activation curve with a large enough effect in the signal ratio in the repeat runs, not every such curve was filed as active; the % refers to the signal ratio). The note with it: ESRE-bla HeLa, ER stress beta-lactamase reporter, 5 h; series mostly up to 61 µM. In outline:
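Using a HeLa line with an ESRE-driven beta-lactamase gene, agonist activity was measured by FRET substrate fluorescence (460 and 530 nm emission) after cells were treated with compounds for 5 hr at 37 C and 5% CO2.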

A short description of assay [5]: qHTS assay to identify small molecule agonists of the endoplasmic reticulum stress response signaling pathway - cell viability counter screen (AID 1159517; calls by dose curve;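 further: HeLa cells carrying an ER stress response element beta-lactamase reporter; nearly all actives have a fitted effect of over 50% in size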). Particulars: ESRE-bla HeLa viability, CellTiter-Glo luminescence, 5 h; series mostly up to 61 µM. The procedure, abridged: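 Steps: seed 1,500 ESRE-bla HeLa cells per well; incubate overnight at 37 C, 5% CO2; add compounds in DMSO for 5 hr; run FRET substrate 2 hr RT; add CellTiter-Glo, wait 30 min, read luminescence.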

Assay [6] in a line: qHTS assay to identify small molecule antagonists of the retinoid-related orphan receptor gamma (ROR-gamma) signaling pathway - cell viability counter screen (AID 1159520). Further: nearly all actives have a fitted effect of over 50% in size. Particulars: Tet-on RORgamma CHO cells viability, ATP luminescence, 16 h; series mostly up to 92.4 µM. In outline:
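Tet-on ROR gamma CHO cells were given compounds for 2 hr, then doxycycline hyclate at 1 uM final, and incubated 16 hr at 37 C. Viability was measured as ATP content by CellTiter-Glo luminescence.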

Assay [7] is described as follows: qHTS assay to identify small molecule agonists of the AP-1 signaling pathway - cell viability counter screen (AID 1159525; calls by dose curve; further: nearly all actives have a fitted effect of over 55% in size). Particulars: ME-180 AP-1-bla cells viability, ATP luminescence, 5 h; series mostly up to 76.8 µM. In outline:
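Same-well cytotoxicity counter screen of the Tox21 10K library in ME-180 cells. The readout is ATP-dependent luminescence after 5 h compound treatment. Data are normalised to DMSO and tetra n-octyl ammonium bromide controls.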

A short description of assay [8]: qHTS assay to identify small molecule agonists of the AP-1 signaling pathway (AID 1159526; calls by dose curve). The note with it: ME-180 (cervical carcinoma) AP-1-bla reporter, beta-lactamase FRET ratio, 5 h; series mostly up to 76.8 µM.
The target in assay [9] is Nuclear receptor ROR-gamma (Homo sapiens) (UniProt P51449). Briefly: qHTS assay to identify small molecule antagonists of the retinoid-related orphan receptor gamma (ROR-gamma) signaling pathway (AID 1159521). Particulars: Tet-on RORgamma CHO cells, RORE-luciferase, 16 h; series mostly up to 92.4 µM. In outline: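 RORγ antagonism is scored from reduced reporter luminescence in Tet-on CHO cells. Induction used 1 uM final doxycycline hyclate for 16 h at 37 C, following a 2 h compound exposure.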

As to `CCOC(=O)NNc1nncc2ccccc12`, the Potency result in assay [1], in assay [6] and in assay [7] was “inactive” in each case. Besides, the compound was called inactive in [2], in [3], in assay [4], in [5] and in assay [8].
On to `CC(c1cc2ccccc2s1)N(O)C(N)=O` (stereo not given), for which the Potency result in assay [1], in [6] and in assay [7] was “inactive” each time. For the same compound, the compound was classed as inactive in assay [2], in assay [3], in assay [4], in assay [5] and in assay [8].
With `CC1CCC(C(C)C)C(O)C1` (stereo not given), the Potency result in [1], in assay [6], in assay [9] and in assay [7] was “inactive” throughout. The compound was called inactive in [2], in [3], in assay [4], in assay [5] and in assay [8].
Regarding `C=CCNC(N)=S`, the Potency result in assay [1], in assay [6] and in assay [7] was “inactive” each time. Also, the compound was called inactive in [2], in [3], in assay [4], in assay [5] and in [8].
With `Cc1cccnc1`, the Potency result in assay [1], in assay [6], in [9] and in [7] was “inactive” each time. The call in assay [2], in assay [3], in assay [4], in assay [5] and in assay [8] was inactive.
For the compound `O=C(OCCOCCOC(=O)c1ccccc1)c1ccccc1`, the Potency entry in assay [1], in [6], in assay [9] and in assay [7] was “inactive” throughout. Further, the call in assay [2], in [3], in assay [4], in assay [5] and in assay [8] was inactive.
For the compound `Cc1cnc(C(=O)NCCc2ccc(S(=O)(=O)NC(=O)NC3CCCCC3)cc2)cn1`, the Potency result in assay [1], in [6] and in assay [7] was “inactive” each time. The compound was called inactive in assay [2], in [3], in assay [4], in assay [5] and in [8].
On to `ON=C1CCCCC1`, for which, in assay [1], the Potency entry was “inactive and 38.9 µM (active)”. Moreover, the compound was classed as inactive in assay [2], in assay [3], in [4], in assay [5] and in assay [8]. Besides, the Potency entry in [6], in assay [9] and in assay [7] was “inactive” throughout.
On to `OCCOCCOCCO`, for which the Potency entry in [1], in assay [6], in assay [9] and in [7] was “inactive” each time. Further, the outcome in assay [2], in assay [3], in [4], in assay [5] and in assay [8] was inactive.
`O=C(O)c1cc(=O)c2c(OCC(O)COc3cccc4oc(C(=O)O)cc(=O)c34)cccc2o1`: the Potency entry in assay [1], in assay [6], in assay [9] and in assay [7] was “inactive” throughout. Also, the result in assay [2], in [3], in assay [4], in assay [5] and in assay [8] was inactive.
Consider `CC(=O)OCC(=O)[C@@]12N=C(C)O[C@@H]1C[C@H]1[C@@H]3CCC4=CC(=O)C=C[C@]4(C)[C@H]3[C@@H](O)C[C@@]12C`, for which the Potency result in assay [1], in assay [6], in assay [9] and in assay [7] was “inactive” in each case. Further, the result in [2], in assay [3], in assay [4], in assay [5] and in assay [8] was inactive.
